The values below come from PubChem BioAssay.

Structures are written as SMILES. Active and inactive are the calls of the source. Unless noted, no rule for the calls is given here.

Assay [1] is described as follows: HepG2 liver cancer cell viability effects, profiling panel, resazurin fluorescence, 24 h, PK04 Diversity Set (AID 1172). Also: test concentration not given here. Conditions: higher = more signal.
Assay [2] in a line: basal S. cerevisiae growth modulation, no modifier, primary screen, OD600, strain BY4716, 24 h, basal condition (AID 1173). The following applies: OD600, 24 h, higher = more signal, called active from +8 up or from −8 down.
A short description of assay [3]: MM1S myeloma cell viability, profiling panel, resazurin fluorescence, basal, 24 h, PK04 Diversity Set (AID 1174).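 Also: MM1S multiple myeloma cell line; test concentration not given here.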 Conditions: higher = more signal, called active from +8 up or from −8 down.
Assay [4] has as its target Dihydroorotate dehydrogenase (quinone), mitochondrial (Plasmodium falciparum (isolate 3D7)) (UniProt Q08210). Briefly: PfDHODH enzyme inhibitors, primary screen, biochemical, C-terminal His tag, absorbance 600 nm (AID 1175).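 Also: recombinant parasite enzyme with a five histidine tag at its C terminus; test concentration not given here.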 Conditions: DCIP absorbance 600 nm, higher = more signal, called active from +8 up or from −8 down.
The nature of assay [5]: P. aeruginosa biofilm formation inhibitors, primary screen, strain PAO1, LB-PBS medium, absorbance 600 nm (AID 1176). Also: test concentration not given here. The following applies: P. aeruginosa PAO1 growth/biofilm, A600, 12 h; higher = more signal.
Assay [6] in a line: S. cerevisiae RM11-1a growth modifiers, primary screen, strain RM11-1a, OD600, basal, 24 h (AID 1177).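 Also: cultures grown under basal conditions with no added stressor; test concentration not given here.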 Conditions: OD600, 24 h, higher = more signal, called active from +8 up or from −8 down.
Assay [7] in a line: E. coli acrAB mutant growth effects, primary screen, E. coli filamentation inducers, strain DRC39, OD650, 24 h (AID 1178).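 Also: growth measured as culture turbidity by optical density at 650 nm; test concentration not given here.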 Conditions: higher = more signal, called active from +8 up or from −8 down.
The nature of assay [8]: E. coli acrAB mutant growth effects, primary screen, E. coli filamentation inducers, strain DRC39, OD650, 48 h (AID 1179).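 Also: screen aims at cell division blockers that make cells filament.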 The following applies: E. coli DRC39 delta-acrAB growth, higher = more signal, called active from +8 up or from −8 down.
Assay [9] can be described thus: RPMI8226 myeloma cell viability, profiling panel, resazurin fluorescence, basal, 24 h, PK04 Diversity Set (AID 1180).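 Also: RPMI8826 multiple myeloma cell line at 5000 cells per well; test concentration not given here.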 Conditions: higher = more signal.
For assay [10], the target named is E3 ubiquitin-protein ligase XIAP (Homo sapiens) (UniProt P98170). Briefly: XIAP binders, primary screen, biophysical, small-molecule microarray, fluorescence 635 nm (AID 1181).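 Also: score merges 667 nm emission and signal to noise over triplicate slides.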 The following applies: small-molecule microarray binding, higher = more signal.
Sequence of E3 ubiquitin-protein ligase XIAP (Homo sapiens) (P98170 whole entry, looked up): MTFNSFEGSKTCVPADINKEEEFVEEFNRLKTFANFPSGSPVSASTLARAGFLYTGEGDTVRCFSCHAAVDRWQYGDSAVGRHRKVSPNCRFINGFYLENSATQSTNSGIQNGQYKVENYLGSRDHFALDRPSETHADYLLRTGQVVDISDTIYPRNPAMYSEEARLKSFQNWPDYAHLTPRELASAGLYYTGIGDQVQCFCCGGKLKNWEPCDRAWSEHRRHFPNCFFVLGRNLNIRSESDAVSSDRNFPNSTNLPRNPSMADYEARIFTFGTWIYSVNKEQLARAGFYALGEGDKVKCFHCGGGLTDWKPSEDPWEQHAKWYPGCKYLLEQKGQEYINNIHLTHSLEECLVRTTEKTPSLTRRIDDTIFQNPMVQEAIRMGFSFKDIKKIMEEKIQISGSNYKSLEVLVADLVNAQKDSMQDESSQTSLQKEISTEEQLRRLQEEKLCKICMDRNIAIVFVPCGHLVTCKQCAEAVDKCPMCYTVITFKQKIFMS

Sequence of Dihydroorotate dehydrogenase (quinone), mitochondrial (Plasmodium falciparum (isolate 3D7)) (Q08210 whole entry, looked up): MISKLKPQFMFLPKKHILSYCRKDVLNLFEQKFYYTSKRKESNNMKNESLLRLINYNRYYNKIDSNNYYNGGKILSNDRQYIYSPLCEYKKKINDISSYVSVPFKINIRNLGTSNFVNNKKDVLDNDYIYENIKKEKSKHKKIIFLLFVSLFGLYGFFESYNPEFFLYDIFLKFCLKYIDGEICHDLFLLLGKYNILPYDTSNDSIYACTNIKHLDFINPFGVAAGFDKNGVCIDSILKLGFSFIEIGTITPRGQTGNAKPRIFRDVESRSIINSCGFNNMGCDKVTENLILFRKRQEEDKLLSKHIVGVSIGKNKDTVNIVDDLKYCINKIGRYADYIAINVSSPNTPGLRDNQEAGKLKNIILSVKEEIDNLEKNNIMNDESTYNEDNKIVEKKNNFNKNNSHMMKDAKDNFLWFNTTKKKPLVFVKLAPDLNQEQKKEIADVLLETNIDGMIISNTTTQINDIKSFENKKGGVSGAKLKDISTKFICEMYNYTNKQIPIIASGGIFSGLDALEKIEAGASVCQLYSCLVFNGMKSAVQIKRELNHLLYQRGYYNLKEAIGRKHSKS

In the case of `CCOC(=O)C1=CC[C@@H](c2ccccc2)N(S(=O)(=O)c2ccc(C)cc2)[C@H]1c1ccccc1I`, the z-score in assay [1] was 0.76; in assay [2] it was 1.25 (inactive); in assay [3], -0.0131 (inactive); in assay [5] it was 1.05 (inactive); in assay [6], -0.217 (inactive); in [7], 0.254 (inactive). Besides, the figures for the z-score in assay [8] and in assay [9] were 0.202 (inactive) and -1.16, respectively. Also, the composite z-score in [4] is -0.158 (inactive); in assay [10] it was -0.123.

Take `COC(=O)c1cccc([C@H]2OC(=CC(=O)OC(C)C)C[C@@H](c3cccc(C(=O)OC)c3)O2)c1`: the z-score is -0.674 in assay [1]; -2.43 (inactive) in assay [2]; -0.799 (inactive) in assay [3]; 0.188 (inactive) in assay [5]; -0.258 (inactive) in [6]; -0.435 (inactive) in [7]. Besides, the figures for the z-score in assay [8] and in assay [9] were -0.0196 (inactive) and 0.0732, respectively. Besides, the values for the composite z-score in [4] and in assay [10] were -0.351 (inactive) and 0.378, respectively.

In the case of `C=CCOC(=O)[C@@H]1[C@H]2C(=O)O[C@H](c3ccccc3)[C@H](c3ccccc3)N2[C@H](c2ccc(OCCOC(=O)[C@H]3C[C@H]4C(=O)NCC(=O)N4[C@H]3c3cccc(OCCO)c3)cc2)[C@@]12C(=O)Nc1ccc(I)cc12`, the z-score was -0.155 in assay [1]; 1.87 (inactive) in [2]; -0.0681 (inactive) in [3]; 3.08 (inactive) in [5]; 1.08 (inactive) in assay [6]; 0.0109 (inactive) in [7]. The z-score is 0.312 (inactive) in assay [8] and -1.09 in assay [9]. Moreover, the composite z-score in [4] is 0.131 (inactive); in assay [10], -0.117.

Turning to `C=C(/C(=C/C[C@@H](OC(C)=O)c1cccc(OCCO)c1)c1cnc2ccccc2c1)C(C)C`, the z-score in assay [1] was -0.682; in assay [2], -0.517 (inactive); in assay [3], -0.421 (inactive); in assay [5] it was -0.104 (inactive); in assay [6] it was 0.183 (inactive); in assay [7], 0.12 (inactive). Also, the z-score in assay [8] was -0.406 (inactive); in assay [9], 0.213. The values for the composite z-score in [4] and in assay [10] were -3.98 (inactive) and -0.157, respectively.

In the case of `C=C(CCCC)C(=O)CC[C@@H](OC(=O)c1ccccc1-c1ccccc1C(=O)O)c1ccccc1OCCO`, the z-score in [1] is -0.174; in assay [2], -2.49 (inactive); in [3] it was -0.608 (inactive); in [5] it was 0.118 (inactive); in assay [6] it was -1.61 (inactive); in assay [7], 0.625 (inactive). Further, the figures for the z-score in assay [8] and in assay [9] were 0.403 (inactive) and -1.49, respectively. For the same compound, the composite z-score is -1.35 (inactive) in assay [4] and 0.269 in [10].

As for `C=CCNC(=O)[C@H]1[C@@H]2C(=O)O[C@@H](c3ccccc3)[C@@H](c3ccccc3)N2[C@@H](c2ccccc2OCCO)[C@]12C(=O)N(C(=O)OCCOC)c1ccc(C#Cc3ccc(OC)cc3)cc12`, the z-score in assay [1] was -0.345; in [2], 1.19 (inactive); in assay [3], -0.637 (inactive); in assay [5], 2.23 (inactive); in assay [6], 3.16 (inactive); in assay [7], -0.604 (inactive). Besides, the z-score in [8] is 0.582 (inactive); in [9] it was -1.17. For the same compound, the composite z-score is -0.306 (inactive) in assay [4] and -0.113 in [10].

Consider `COC(=O)C(CC#Cc1ccc2c(c1)[C@]1(C(=O)N2)[C@H](c2ccc(OCCO)cc2)N2[C@H](c3ccccc3)[C@H](c3ccccc3)OC(=O)[C@H]2[C@@H]1C(=O)N1CCCCCCC1)C(=O)OC`, for which the z-score in assay [1] was -0.198; in assay [2], 1.12 (inactive); in [3] it was -0.223 (inactive); in assay [5], 2.9 (inactive); in assay [6] it was 1.3 (inactive); in [7], -0.8 (inactive). Moreover, the z-score was 0.136 (inactive) in [8] and -1.02 in [9]. Further, the composite z-score was 0.365 (inactive) in [4] and 0.997 in assay [10].

As to `C=CC1c2cc(O)c(OC)cc2CCN1C` (stereo not given), the z-score in assay [1] was -0.582; in assay [2], -0.457 (inactive); in assay [3] it was -0.728 (inactive); in assay [5] it was -0.283 (inactive); in [6], -0.071 (inactive); in assay [7], -0.0683 (inactive). Moreover, the z-score in [8] was 0.113 (inactive); in [9] it was -1.16. The composite z-score was -3.34 (inactive) in [4] and 0.031 in assay [10].

Take `C=CCNC(=O)[C@@H]1[C@H]2C(=O)O[C@H](c3ccccc3)[C@H](c3ccccc3)N2[C@H](c2ccc(OCCO)cc2)[C@@]12C(=O)Nc1ccc(C#CC3(O)CCCCCC3)cc12`: the z-score is -1.01 in assay [1]; 0.933 (inactive) in assay [2]; -2.37 (inactive) in [3]; 2.09 (inactive) in assay [5]; 1.16 (inactive) in assay [6]; -0.347 (inactive) in [7]. Moreover, the results for the z-score in [8] and in [9] were -0.797 (inactive) and -2, respectively. Moreover, the composite z-score was 0.315 (inactive) in assay [4] and -0.0095 in assay [10].

Regarding `CCCNC(=O)[C@@]1(c2ccc([N+](=O)[O-])cc2)CC(=O)N(C(C)C)[C@@H]1c1ccc(CO)cc1`, the z-score was 0.0889 in [1]; -0.324 (inactive) in assay [2]; -0.96 (inactive) in [3]; 0.373 (inactive) in [5]; -0.355 (inactive) in [6]; 0.388 (inactive) in assay [7]. The figures for the z-score in assay [8] and in assay [9] were -0.508 (inactive) and 0.123, respectively. Also, the composite z-score in assay [4] was 0.0058 (inactive); in assay [10] it was 0.0692.

With `COC(=O)[C@H](Cc1ccccc1)N1CC2=CCCC=C[C@@H]2[C@H]1[C@H](O)Cc1ccccc1`, the z-score was 0.272 in [1]; -1.7 (inactive) in assay [2]; 0.612 (inactive) in assay [3]; -0.565 (inactive) in assay [5]; -0.77 (inactive) in [6]; -0.337 (inactive) in assay [7]. Moreover, the figures for the z-score in [8] and in [9] were -0.27 (inactive) and 0.0722, respectively. Further, the values for the composite z-score in assay [4] and in [10] were -0.313 (inactive) and 0.104, respectively.

Take `COC(=O)[C@]1(Cc2ccccc2)N=C(c2ccc(OCCCO)cc2)O[C@@H]1c1ccccc1CN=[N+]=[N-]`: the z-score in assay [1] was -4.19; in [2], -0.813 (inactive); in [3], -8.88 (active); in [5], 1.84 (inactive); in assay [6], 2.72 (inactive); in assay [7], 1.28 (inactive). Further, the z-score in assay [8] was -0.88 (inactive); in assay [9] it was -7.14. Moreover, the composite z-score is 1.94 (inactive) in [4] and 0.0159 in assay [10].

Turning to `O=C1O[C@@H](c2ccccc2)[C@@H](c2ccccc2)N2[C@@H](c3ccccc3OCCO)[C@]3(C(=O)Nc4ccc(C#CCCO)cc43)[C@@H](C(=O)NC[C@H](O)c3ccccc3)[C@H]12`, the z-score in assay [1] was 0.5; in assay [2] it was 1.29 (inactive); in assay [3], 0.253 (inactive); in [5], 0.614 (inactive); in [6], 2.96 (inactive); in assay [7] it was 0.797 (inactive). For the same compound, the results for the z-score in [8] and in [9] were 0.367 (inactive) and -2.7, respectively. Besides, the results for the composite z-score in [4] and in assay [10] were 0.873 (inactive) and -0.0669, respectively.
